Test results published in PubChem BioAssay (NCATS).
Inconclusive results are not listed. A call without a number means that no potency is given here. Calls of active or inactive are those of the source. Calls follow the shape of the dose curve; as a rule, active = well fitted cell-killing curve with a large enough effect; inconclusive = small, poorly fitted or top-dose-only effect, or effect the other way; inactive = flat fitted curve, though single readings scatter.

system: Tov112D; experiment: Primary qHTS to identify gynecologic anti-cancer compounds using libraries of approved drugs and bioactive compounds (AID 1345084); settings: Gynecologic cancer cell panel viability, ATPlite luminescence, 48 h; series mostly up to 57.5 µM; also: nearly all actives have a fitted effect of over 55% in size
In short: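 Measured: luminescence after ATPlite addition (15 min, RT). Exposure: 48 h, 37 C, 5% CO2.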
Potency is read from the fitted curve at half-maximal effect.

Row | Compound | Potency
1 | CC(C)c1cc(CNc2nc(Nc3cc(C4CC4)[nH]n3)cc(N3CCN(C)CC3)n2)on1 | 5.01 µM (active)
2 | COc1ccc(C(=O)Nc2ncc(-c3ccc(C(=O)O)cc3)s2)cc1 | 14.1 µM (active)
3 | CC(C)c1cc(C(=O)N2CC[C@H](NC(=O)C3CC3)C2)n[nH]1 | inactive
4 | CN1c2ccccc2C(=O)N2CCC3c4ccccc4NC3C21 (stereo not drawn) | 1.78 µM (active)
5 | CC1=C(C(=O)O[C@@H]2O[C@H](COC3OCC(O)C(O)C3O)[C@@H](O)[C@H](O)[C@H]2O)C(C)(C)CCC1 (stereo partly drawn) | inactive
6 | Cc1nc(Nc2n[nH]c3c2CN(C(=O)NC(CN(C)C)c2ccccc2)C3(C)C)c2sccc2n1 (stereo not drawn) | 6.31 µM (active)
7 | Cc1onc(C(=O)N2CCN(C(c3ccc(Cl)cc3)c3ccc(Cl)cc3)CC2)c1[N+](=O)[O-] | 7.94 µM (active)
8 | COc1ncc(Nc2ncc([C@@H](C)N3CCN(S(C)(=O)=O)CC3)cc2-c2nc(C)nc(N)n2)cc1F | inactive
9 | COc1ccc(F)cc1-c1cc(NC(=O)[C@@H]2CCCNC2)ncc1Cl | 0.708 µM (active)
10 | CC[C@H](C)[C@H](NC(=O)[C@H]([C@@H](C)CC)N(C)C(C)=O)C(=O)N[C@H](C(=O)N[C@@H](CC(C)C)C(=O)[C@@]1(C)CO1)[C@@H](C)O | 0.1 µM (active)
11 | CCOc1cc(N2CCC(O)CC2)ccc1Nc1ncc2c(n1)N(C1CCCC1)CCC(=O)N2C | inactive
12 | CC[C@]1(O)CC2CN(CCc3c([nH]c4ccccc34)[C@@](C(=O)OC)(c3cc4c(cc3OC)N(C=O)[C@H]3[C@@](O)(C(=O)OC)[C@H](OC(C)=O)[C@]5(CC)C=CCN6CC[C@]43[C@@H]65)C2)C1 (stereo partly drawn) | 0.158 µM (active)
13 | CC1(CCOC2OC(CO)C(O)C(O)C2O)CCC23OC2(C1)C(O)CC1C(C)(C(=O)O)CCCC13C (stereo not drawn) | inactive
14 | O=C(c1ccccc1)c1ccc2nc(NC(=O)c3csc(C4CCN(c5ncnc6ccsc56)CC4)n3)[nH]c2c1 | 12.6 µM (active)
15 | CN1CCN(c2ccc(C(=O)Nc3n[nH]c4ccc(Cc5cc(F)cc(F)c5)cc34)c(NC3CCOCC3)c2)CC1 | inactive
16 | O=C1N=C(N2CCOCC2)CN1c1ccc(Cl)cc1 | inactive
17 | CC(C)c1c2cc(-c3ccnc(NC4CCC(NC5CCOCC5)CC4)n3)ccc2nn1C (stereo not drawn) | 0.398 µM (active)
18 | CC1=C(C(=O)OCc2ccccc2)C(c2ccc(-c3ccccc3)cc2)NC(=O)N1CCCCCC(=O)O (stereo not drawn) | inactive
19 | O=C(c1cn(Cc2cncn2Cc2ccc(Br)cc2)cc1-c1cccc2ccccc12)N1CCOCC1 | inactive
20 | CC(C)CCC[C@@H](C)[C@H]1CC[C@H]2[C@@H]3CC(=O)[C@H]4C[C@@H](O)CC[C@]4(C)[C@H]3CC[C@]12C | inactive
21 | CC(=O)OC1C(=O)C2(C)C(O)CC3OCC3(OC(C)=O)C2C(OC(=O)c2ccccc2)C2(O)CC(OC(=O)C(O)C(NC(=O)c3ccccc3)c3ccccc3)C(C)=C1C2(C)C (stereo not drawn) | inactive
22 | CN1CCC(Nc2nc(Nc3ccc(Oc4ccccc4)cc3)c3c(=O)[nH]cc(Br)c3n2)CC1 | inactive
23 | Cc1ccc(C(=O)Nc2noc3ccccc23)cc1 | 28.2 µM (active)
